The results in this text go back to PubChem BioAssay (NCI).

The panel holds about 83,000 compounds, 20% with a hit somewhere; the sample as a whole holds those more often.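 Method: cells in 96-well plates; compound added at one concentration; 48 h incubation; percent growth measured; values under 10 scored active.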 Unmarked numbers belong to inactive results. Active and inactive are the calls of the source.

Among the test systems are NCI-H23 lung; NCI-H226 lung; NCI-H322M lung; HOP-62 NSCLC; NCI-H460 lung; HOP-92 NSCLC; NCI-H522 lung; A549/ATCC NSCLC; 786-0 renal; COLO 205 colon; DU-145 prostate; K-562 leukemia; MALME-3M melanoma; MDA-MB-231 breast; RXF 393 renal; SF-268 CNS; SF-295 CNS; SF-539 CNS; UACC-257 melanoma; M14 melanoma.
What all share (test): NCI-60 one-dose screen, 48 h (100 = growth as untreated, 0 = no growth, -100 = all killed)
What all share (details): 10 µM unless noted

In the case of `CCOC(=O)CSCCC#N`, the growth is 95.3% in the assay on NCI-H23 lung; 98.3% in the assay on NCI-H226 lung; 101% in the assay on NCI-H322M lung; 82.3% in the assay with HOP-62 NSCLC; 106% in the assay on NCI-H460 lung; 102% in the assay on HOP-92 NSCLC. The growth is 96.3% in the assay on NCI-H522 lung; 101% with A549/ATCC NSCLC; 93.5% with 786-0 renal; 107% in the assay with COLO 205 colon; 108% in the assay with DU-145 prostate; 112% in the assay on K-562 leukemia. Besides, the growth is 106% in the assay with MALME-3M melanoma; 110% in the assay with MDA-MB-231 breast; 97.8% in the assay with RXF 393 renal; 101% in the assay with SF-268 CNS; 94.7% with SF-295 CNS; 92.2% in the assay on SF-539 CNS. Besides, the results for the growth in the assay on UACC-257 melanoma and in the assay on M14 melanoma were 95.4% and 94.9%, respectively.
As to `C=CCC(OC(C)=O)c1ccc(OC)c(OC)c1` (stereo not given), the growth with NCI-H23 lung was 109%; in the assay with NCI-H226 lung it was 119%; in the assay with NCI-H322M lung, 105%; in the assay on HOP-62 NSCLC, 110%; with NCI-H460 lung it was 106%; with HOP-92 NSCLC it was 108%. For the same molecule, the growth in the assay on NCI-H522 lung was 92.1%; in the assay on A549/ATCC NSCLC it was 104%; with 786-0 renal it was 115%; in the assay on COLO 205 colon, 113%; in the assay on DU-145 prostate, 121%; in the assay with K-562 leukemia, 116%. Further, the growth in the assay on MALME-3M melanoma is 124%; with MDA-MB-231 breast, 128%; in the assay with RXF 393 renal, 124%; in the assay on SF-268 CNS, 97.8%; with SF-295 CNS it was 101%; in the assay on SF-539 CNS it was 108%. Also, the growth in the assay on UACC-257 melanoma was 103%; in the assay with M14 melanoma, 108%.
On to `NC(=O)N1CCOCC1`, for which the growth in the assay with NCI-H23 lung is 106%; in the assay on NCI-H226 lung, 100%; in the assay with NCI-H322M lung, 106%; with HOP-62 NSCLC it was 95.4%; in the assay on NCI-H460 lung, 108%; in the assay on HOP-92 NSCLC, 72.9%. In addition, the growth was 94.2% with NCI-H522 lung; 106% in the assay with A549/ATCC NSCLC; 108% in the assay on 786-0 renal; 113% in the assay with COLO 205 colon; 123% in the assay on DU-145 prostate; 96.6% in the assay with K-562 leukemia. Besides, the growth was 111% in the assay on MALME-3M melanoma; 128% in the assay on MDA-MB-231 breast; 117% in the assay with RXF 393 renal; 109% with SF-268 CNS; 115% with SF-295 CNS; 117% in the assay on SF-539 CNS. The growth was 119% with UACC-257 melanoma and 108% with M14 melanoma.
Consider `CC(CCC#N)(CCC#N)C(=O)c1ccccc1`, for which the growth was 109% in the assay on NCI-H23 lung; 107% in the assay with NCI-H226 lung; 112% in the assay with NCI-H322M lung; 107% in the assay on HOP-62 NSCLC; 104% in the assay with NCI-H460 lung; 61% in the assay on HOP-92 NSCLC. The growth with NCI-H522 lung was 88.1%; with A549/ATCC NSCLC it was 97.1%; with 786-0 renal it was 110%; in the assay on COLO 205 colon, 117%; with DU-145 prostate, 106%; in the assay on K-562 leukemia, 104%. For the same molecule, the growth with MALME-3M melanoma was 114%; in the assay on MDA-MB-231 breast, 109%; in the assay on RXF 393 renal, 98.6%; in the assay on SF-268 CNS, 112%; with SF-295 CNS, 113%; in the assay with SF-539 CNS, 115%. Moreover, the figures for the growth with UACC-257 melanoma and with M14 melanoma were 106% and 115%, respectively.
Take `O=C(O)c1cccc(-n2ncc(Cl)c(Cl)c2=O)c1`: the growth is 107% in the assay on NCI-H23 lung; 101% in the assay with NCI-H226 lung; 117% in the assay on NCI-H322M lung; 100% in the assay with HOP-62 NSCLC; 101% in the assay with NCI-H460 lung; 112% in the assay with HOP-92 NSCLC. Moreover, the growth is 36% with NCI-H522 lung; 102% in the assay on A549/ATCC NSCLC; 109% with 786-0 renal; 117% in the assay with COLO 205 colon; 114% in the assay with DU-145 prostate; 109% in the assay with K-562 leukemia. The growth was 106% with MALME-3M melanoma; 103% with MDA-MB-231 breast; 118% in the assay on RXF 393 renal; 108% in the assay with SF-268 CNS; 102% in the assay on SF-295 CNS; 101% in the assay with SF-539 CNS. In addition, the growth is 89.2% with UACC-257 melanoma and 101% with M14 melanoma.
Consider `COC1OC(CO)C(OC)C(O)C1O` (stereo not given), for which the growth in the assay on NCI-H23 lung was 105%; with NCI-H226 lung, 102%; with NCI-H322M lung it was 99.9%; with HOP-62 NSCLC, 102%; with NCI-H460 lung, 97.4%; in the assay with HOP-92 NSCLC it was 111%. The growth was 113% in the assay on NCI-H522 lung; 103% in the assay with A549/ATCC NSCLC; 101% with 786-0 renal; 113% in the assay with COLO 205 colon; 105% with DU-145 prostate; 102% in the assay on K-562 leukemia. Besides, the growth in the assay with MALME-3M melanoma was 111%; with MDA-MB-231 breast, 111%; in the assay on RXF 393 renal, 99.4%; in the assay with SF-268 CNS, 95.7%; in the assay on SF-295 CNS, 96.7%; in the assay with SF-539 CNS, 99%. The growth in the assay on UACC-257 melanoma was 106%; in the assay with M14 melanoma, 103%.
On to `CN(CCCN(C)CCC1CCCCC1)CCC1CCCCC1`, for which the growth in the assay with NCI-H23 lung was 64.1%; with NCI-H226 lung, 66.9%; in the assay with NCI-H322M lung, 94.6%; in the assay with HOP-62 NSCLC, 57.3%; with NCI-H460 lung, 29%; in the assay with HOP-92 NSCLC it was 21.3%. Further, the growth is 69.6% in the assay with NCI-H522 lung; 83.7% in the assay with A549/ATCC NSCLC; 53.2% in the assay with 786-0 renal; -81% (active) with COLO 205 colon; 83.8% in the assay with DU-145 prostate; -57.5% (active) in the assay on K-562 leukemia. The growth is -74.7% (active) in the assay on MALME-3M melanoma; -3% (active) in the assay on MDA-MB-231 breast; -4.36% (active) with RXF 393 renal; 84.2% with SF-268 CNS; 27.1% in the assay with SF-295 CNS; -57.7% (active) with SF-539 CNS. Moreover, the growth with UACC-257 melanoma was -66.3% (active); with M14 melanoma, -100% (active).
Regarding `Cc1ccc(N2C(=O)c3cccc4c(N)c(S(=O)(=O)O)cc(c34)C2=O)cc1`, the growth in the assay with NCI-H23 lung is 95.7%; in the assay with NCI-H226 lung, 89.7%; in the assay with NCI-H322M lung, 114%; in the assay on HOP-62 NSCLC, 107%; with NCI-H460 lung, 104%; in the assay on HOP-92 NSCLC, 86.1%. Also, the growth with NCI-H522 lung is 84.5%; in the assay with A549/ATCC NSCLC, 104%; in the assay with 786-0 renal, 104%; in the assay with COLO 205 colon, 109%; with DU-145 prostate it was 120%; in the assay with K-562 leukemia, 103%. In addition, the growth in the assay with MALME-3M melanoma was 135%; with MDA-MB-231 breast, 106%; in the assay with RXF 393 renal, 111%; with SF-268 CNS, 108%; in the assay on SF-295 CNS it was 129%; in the assay with SF-539 CNS, 107%. Moreover, the growth in the assay with UACC-257 melanoma is 114%; with M14 melanoma, 111%.
